Source: PubChem (National Center for Advancing Translational Sciences (NCATS))
KCNH2 3.1 inh: blocks the human KCNH2 3.1 channel isoform | U2OS KCNH2 3.1, thallium flux FluxOr; hits give low values | activity change, % (tested at about 1.8 µM) | hit rate 0.95% among 340,000 | AID 720553;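 active = maximum activity change below -70%; inconclusive = maximum activity change from -70% to -50%; inactive = maximum activity change above -50%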;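 note: thallium influx rate constant from kinetic fluorescence after stimulation buffer; % is set by controls: 0 for no effect and ±100 for the full control effect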
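Normalized rate constant (relative to positive and negative DMSO controls) derived from a 2 min kinetic fluorescence read after stimulation; U2OS cells expressing the 3.1 isoform via virus at 1.77 x 10^8 /mL.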
GRP78 ERSR act: induces the endoplasmic reticulum stress response in human glioma cells; U87-MG GRP78 promoter luciferase reporter, 16 h; Potency, µM, for the others: top-dose activation, most hits filed as activators; hit rate 0.02% among 420,000; AID 602332; note: potency is the fitted concentration of half-maximal effect; series mostly up to about 76 µM; % of control where 0% means no effect; nearly all actives have a fitted effect of over 35% in size
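Stably transfected U87-MG human glioma cells carrying a GRP78-based luminescent sensor were seeded at 1000 cells/well, pin-dosed with compounds and incubated 16 h. Luciferase reagent was then added, and end-point luminescence was read after 10 min at room temperature.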
PTHR1 agonist: PTHR1 (human) receptor agonism; Q03431; HEK293 GP2 PTHR1 cells, GloSensor cAMP luminescence, 1 h; Potency, µM (series often up to 115 µM), without a hit: at the highest dose activation, actives largely listed as activators; hit rate 0.075% among 410,000; AID 743266; note: potency is the fitted concentration of half-maximal effect; nearly all actives have a fitted effect of over 55% in size
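HEK-293-derived GP2 cells expressing PTHR1 and a GloSensor cAMP reporter, 3,000/well, plated overnight, given luciferin plus IBMX (each 0.5 mM as added) for 1 h at 37 °C, then compound for 1 h at 37 °C. Luminescence was read after 15 min at room temperature.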
RXFP1 agonist: agonists of human relaxin receptor RXFP1 | Q9HBX9 | HEK293T-RXFP1 cAMP TR-FRET, 30 min; response scale: percent of porcine relaxin response, buffer zero | Potency, µM (highest dose often 57.5 µM), for the others: top-dose activation, most hits filed as activators | hit rate 0.3% among 370,000 | AID 2676; note: potency is the fitted concentration of half-maximal effect; % is set by controls: 0 for no effect and ±100 for the full control effect; nearly all actives have a fitted effect of over 60% in size
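HEK293 cells stably expressing RXFP1, treated 30 min at 37C with compounds plus PDE4 inhibitor Ro 20174; cAMP measured by HTRF TR-FRET. Normalized to buffer and 29 nM porcine relaxin; EC50 by Hill fit.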
RXFP1 antagonist: antagonists of human relaxin receptor RXFP1. Q9HBX9. HEK293-RXFP1, relaxin-stimulated cAMP HTRF, 30 min; hits give low values. activity change, negative = inhibition, % at 57.5 µM. hit rate 0.59% among 350,000. AID 1259400;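 active = activity change of -60% or lower, but not beyond a set lower limit; inconclusive = change between -60% and -40%, or beyond the set limit; inactive = change above -40%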; note: % is set by controls: 0 for no effect and ±100 for the full control effect
hERG WT inh: KCNH2 (human, wildtype) channel inhibition; Q12809; U2OS, BacMam KCNH2, thallium flux FluxOr; hits give low values; activity change, % at 1.84 µM; hit rate 0.37% among 340,000;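 active = maximum activity change below -70%; inconclusive = maximum activity change between -70% and -50%; inactive = maximum activity change above -50%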; note: % is set by controls: 0 for no effect and ±100 for the full control effect
Target sequence (Q12809 whole entry, looked up): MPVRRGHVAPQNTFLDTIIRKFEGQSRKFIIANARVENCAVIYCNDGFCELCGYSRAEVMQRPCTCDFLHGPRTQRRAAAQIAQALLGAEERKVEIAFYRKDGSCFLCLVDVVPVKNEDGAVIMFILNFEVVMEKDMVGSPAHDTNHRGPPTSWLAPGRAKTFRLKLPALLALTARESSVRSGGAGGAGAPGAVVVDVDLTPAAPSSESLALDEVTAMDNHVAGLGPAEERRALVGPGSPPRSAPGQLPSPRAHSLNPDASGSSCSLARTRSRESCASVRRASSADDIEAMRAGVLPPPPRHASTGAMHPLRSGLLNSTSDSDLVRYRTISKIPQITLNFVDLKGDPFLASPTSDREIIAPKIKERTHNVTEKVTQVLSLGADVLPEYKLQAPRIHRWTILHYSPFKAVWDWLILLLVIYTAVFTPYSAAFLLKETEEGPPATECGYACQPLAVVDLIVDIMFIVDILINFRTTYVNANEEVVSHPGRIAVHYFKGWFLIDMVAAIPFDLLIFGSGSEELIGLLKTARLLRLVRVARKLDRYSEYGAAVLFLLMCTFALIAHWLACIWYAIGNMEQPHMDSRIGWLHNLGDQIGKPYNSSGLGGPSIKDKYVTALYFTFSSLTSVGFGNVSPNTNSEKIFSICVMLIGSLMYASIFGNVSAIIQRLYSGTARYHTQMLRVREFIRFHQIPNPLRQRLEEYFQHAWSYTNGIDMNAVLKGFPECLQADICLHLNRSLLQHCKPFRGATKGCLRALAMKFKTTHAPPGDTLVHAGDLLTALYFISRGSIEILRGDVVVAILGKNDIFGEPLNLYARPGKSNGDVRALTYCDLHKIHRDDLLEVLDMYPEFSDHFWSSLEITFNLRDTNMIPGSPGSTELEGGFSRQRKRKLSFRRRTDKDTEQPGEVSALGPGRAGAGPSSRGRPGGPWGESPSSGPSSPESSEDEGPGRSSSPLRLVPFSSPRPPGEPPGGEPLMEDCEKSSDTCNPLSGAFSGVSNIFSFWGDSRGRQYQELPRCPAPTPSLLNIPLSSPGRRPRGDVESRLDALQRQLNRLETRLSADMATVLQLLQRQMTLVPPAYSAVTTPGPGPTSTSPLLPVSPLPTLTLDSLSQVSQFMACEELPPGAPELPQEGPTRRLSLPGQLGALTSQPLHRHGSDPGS
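U2OS cells were transduced with wild-type KCNH2 virus (2.03 x 10^8 / mL) for 4 h at room temperature, then cultured overnight at 37 C. Thallium flux was read with FluxOr dye. Rate constants were normalized to DMSO controls.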
Starred values were filed as active, the others as inactive; i = inactive; ? = inconclusive; . = not tested or not shown; [ ] = another dose, or the depositor's remark. Only some compounds are listed: those with a hit (about 1.4% of all), similar ones and a draw of the others. Unless noted, calls come from the whole dose curve; as a rule, active = well fitted curve in the direction sought with a large enough effect; inconclusive = small, poorly fitted or top-dose-only effect, or another doubt; inactive = no such curve, though single readings can be large; an effect the other way counts as inactive or inconclusive.

SMILES	KCNH2 3.1 inh	GRP78 ERSR act	PTHR1 agonist	RXFP1 agonist	RXFP1 antagonist	hERG WT inh
O=C(Nc1ccc2nc(SCC(=O)N3CCOCC3)sc2c1)c1cccc(Br)c1	.	-8%	-49%	1%	-98*	.
COc1ccccc1CN1COc2ccc3c(oc(=O)c4ccccc43)c2C1	.	-5%	i	18µM*	-2	.
Cc1ccccc1Nc1n[nH]c(=S)s1	-4	-1%	i	.	-1	6
CN(C)C1=NCCN1CCCC1CCCCC1	-28	-2%	-20%	1%	.	-2
O=C(NCCc1ccccc1)/C(=C\c1ccc([N+](=O)[O-])cc1)NC(=O)c1ccc(Br)cc1	-17	-3%	i	1%	-1	-8
O=C(Cc1cccs1)NCc1cccnc1	14	-6%	i	1%	0	-2
COc1cccc(N2CCN(c3ncnc4c3[nH]c3ccccc34)CC2C)c1 (stereo unspecified)	.	.	.	0%	.	.
Cc1cccc(CN2CCCC(C(=O)Nc3ccccc3Oc3cccnc3)C2)c1 (stereo unspecified)	6	-2%	i	-1%	4	32
COc1ccc(NC(=O)CN2CCN(CC(=O)Nc3ccc4c(c3)OCO4)CC2)cc1	.	-3%	i	2%	-6	-79*
C[C@H](CO)N1C[C@H](C)[C@@H](CN(C)Cc2ccc3c(c2)OCO3)Oc2c(NC(=O)C3CCCCC3)cccc2C1=O	-96*	-6%	-3%	.	.	-4
CCCCNc1c(-c2ccc(-c3ccc(C(C)=O)cc3)c(OC)c2)nc2cc(C)ccn12	-71*	1%	-1%	.	.	-15
CC(O)CNCCCOc1ccc(Cl)cc1C(C)(C)C (stereo unspecified)	-3	-7%	-11%	-1%	-61*	5
CCOC(=O)C1=C(N)OC2=C(C(=O)CC(C)(C)C2)C1c1ccc(C)s1 (stereo unspecified)	-45	4%	-11%	-4%	-62*	4
COc1ccc(Cc2nnc(NCCO)[nH]c2=O)cc1OC	9	-2%	i	2%	3	-118*
Cc1ccc(NC(=O)Cn2c(=O)n(-c3ccccc3)c(=O)c3ccc(C(=O)NCc4ccc5c(c4)OCO5)cc32)cc1	.	-7%	-14%	22µM*	.	.
O=C(CCN1C(=O)/C(=C/c2ccccc2Cl)SC1=S)NNC(=O)c1ccccc1O	1	-6%	-16%	-4%	-71*	-8
CCn1c(=O)c(C(=O)CN(C)Cc2ccc(F)cc2)c(N)n(Cc2ccccc2)c1=O	-84*	-3%	i	1%	-14	-10
CCC(C)Sc1ccc(-c2nc3ccc(C)cn3c2NCc2ccccc2)cc1OC (stereo unspecified)	-47	-5%	i	26%	.	0
CCCNC(=O)C(Cc1ccccc1F)NC(=O)c1ccc(C#N)cc1 (stereo unspecified)	-99*	-3%	23%	0%	.	7
CCOc1ccc(NC(=O)CSc2nc(C)cc(C)n2)cc1	4	-3%	29%[57.5 µM]	2%	22	-5
O=C(CN1CCOCC1)NNc1c2ccccc2nc2ccccc12	-19	-7%	-12%	-5%	-62*	13
Cc1ccc(S(=O)(=O)N2CCN(c3ccnc4cc(Cl)ccc34)CC2)cc1	-102*	-5%	-24%	3%	-10	-36
Cc1cnn(-c2cc(N/N=C/c3ccc(F)cc3)ncn2)c1	0	3%	-10%[57.5 µM]	3%	-1	6
Cc1cccc(OC(C)C(=O)N2CCC(c3nc4ccccc4o3)CC2)c1C (stereo unspecified)	.	-3%	i	0%	-63*	.
COc1ccc(C(=O)Nc2ccc(N3CCN(C(=O)c4cccs4)CC3)cc2)cc1Br	?	0%	-25%	0%	-11	31
SMILES	KCNH2 3.1 inh	GRP78 ERSR act	PTHR1 agonist	RXFP1 agonist	RXFP1 antagonist	hERG WT inh
COc1cccc(Cl)c1NC(=O)N1CCc2c([nH]c3ccccc23)C1C(F)(F)F (stereo unspecified)	-8	0%	-3%	-2%	-75*	-4
Cc1cc(C)n(CC(C)C(=O)O)n1 (stereo unspecified)	-9	-3%	i	-1%	2	2
COC(=O)C1=C2c3[nH]c4ccccc4c3CCN2C(=O)CC1	-1	-4%	-32%	.	.	-8
COc1ccccc1Nc1c2c(nc3ccc(NC(=O)c4cccc(F)c4)cc13)CCCC2	.	-11%	-91%	-1%	-75*	.
O=C(Nc1nccs1)c1nc[nH]c1C(=O)N1CCc2ccccc2C1	14	-4%	i	0%	.	-4
CC(NC(=O)Cn1ncc(Cl)c(Cl)c1=O)C12CC3CC(CC(C3)C1)C2 (stereo unspecified)	18	-14%	-22%	0%	-100*	44
O=C(Cc1ccccc1)Nc1ccccc1C(=O)Nc1ccccc1	-123*	-6%	-3%	-1%	0	6
COc1ccccc1N1CCN(C(=S)Nc2ccc3nc(N4CCOCC4)cc(C)c3c2)CC1	-42	0%	-16%	1%	14	18
COc1ccc(Cl)cc1S(=O)(=O)n1ccnc1	7	-1%	-1%	-1%	1	-3
Cc1ccc2nc(-c3ccccn3)cc(C(=O)NC3CCN(C)CC3)c2c1	.	.	.	1%	.	.
O=C(CN1C(=O)c2ccccc2C1=O)Nc1ccc(S(=O)(=O)N2CCOCC2)cc1	6	0%	i	2%	-82*	-1
CCCCNc1c(-c2ccc(SC3CCCCC3)cc2)nc2ccccn12	-81*	-1%	-41%	15%	.	?
CC(C)N1CCc2c(sc(NC(=O)c3cc4cc([N+](=O)[O-])ccc4s3)c2C(N)=O)C1	-2	-8%	i	5%	3	-3
COc1ccc(NC(=O)C2CCN(C(=O)Cc3ccccc3)CC2)c(OC)c1	-1	-3%	-24%	0%	4	0
CCc1cccc(CC)c1NC(=O)C(NS(=O)(=O)c1cccs1)c1ccccc1 (stereo unspecified)	-3	-5%	i	1%	4	-8
CC12CCC(c3c(C(=O)N4CCOCC4)nn(-c4ccccc4)c31)C2(C)C (stereo unspecified)	-7	-4%	0%	-3%	3	0
CCn1cc(C(=O)NC(C)C23CC4CC(CC(C4)C2)C3)cn1 (stereo unspecified)	9	-5%	-28%	1%	-5	0
CC(C)(C)C(C(=O)n1cccc1C#N)c1ccccc1 (stereo unspecified)	22	-3%	-17%	0%	.	-8
